The supplement of paper PMC3724861
This is one part of a sample in which hits are shown more often than they occur. The true hit rate is not given.

tested on: T1, Caupolican (Caup) homeodomain DNA-binding domain; test: PBM E-score (8-mer, recovered from the published 9-mer minima) (E-score (dimensionless, -0.5 to 0.5)); Drosophila protein; higher = stronger relative binding preference, active = 0.31 or more
T1 sequence: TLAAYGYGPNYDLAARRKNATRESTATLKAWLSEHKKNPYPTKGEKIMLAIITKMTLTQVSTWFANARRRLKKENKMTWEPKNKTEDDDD
Outline: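 An enrichment score, with higher meaning stronger, expresses relative binding preference for each short DNA word. The protein used was Caup's homeodomain DNA-binding domain (residues 214-303), produced by in vitro transcription and translation and tested at 100 nM on custom-designed protein binding microarrays. The 8-mer values were recovered from published 9-mer scores, each equal to the lower of its two constituent 8-mer scores.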

PBM E-score, active:
CGCTTGTA 0.313
ACATCACA 0.334
CTTGTATA 0.353
CAAGTACA 0.342
AATGACAA 0.346
ATGTTTTC 0.33
AAAACATG 0.419
TACAAGTA ≥ 0.407
ATGTAAGA 0.332
CTTGTACC 0.389
ACATACAA 0.386
ATGTTCAC 0.334
TATGTCAA ≥ 0.359
ATGTGTAC 0.348
GTACAACA 0.429
GACATGAC 0.394
AACATGCG 0.356
CCGTGTAA 0.35
CAACAACA 0.408
ATTATGTA 0.327
GTTGTTAA 0.349
AATATACA 0.322
TGACATCA ≥ 0.333
CCTGTACA 0.32
GTACATGA 0.435
CACTTGTA 0.318
ATGTCAAT 0.359
CGTGTCAC 0.334
GATTACAA 0.314
ATGTCGTA 0.337
ATTGTACA 0.417
ATACATAA 0.348
ACAAGACA ≥ 0.352
CGTACAAC 0.31
TACATAAA 0.329
CTATTACA 0.346
ACATGTCC 0.438
AGGAACAT 0.339
AACATATA 0.323
AGGTACAA 0.345
CATGTCCC 0.33
ATGTAACG 0.347
GACTACAC 0.33
ACTACATC 0.33
GTATACAA 0.318
ATGTTCAA 0.327

PBM E-score, inactive:
TATGTCCA 0.214
CAACCGTA 0.0275
CAGTTCAA -0.0476
ACCAGTGC -0.019
GAAATAAA 0.0685
ACAACTCT 0.147
AAGTCAGG -0.109
AGGTACTC 0.085
AATACAAC 0.305
CGCCCCAG -0.238
GTAACAAA 0.217
CCTGTCAG 0.115
AAAGTGGT 0.0391
ACCCATCC -0.0713
CTGATTTA 0.138
AGGTGTTA 0.207
CTTATTAC 0.0885
ACAACTTG 0.271
ACTGTGAT 0.066
ATGTTCGG 0.244
ACATAAAA 0.221
GTTACGGA 0.0254
GCATGGTA 0.166
ACGAGTGC 0.0719
CGCGTGTA 0.285
GCATGAGA -0.0059
CTGTTGTC 0.256
CAAGTATC 0.148
GATGTAGA 0.208
GGATGTAC 0.305
GGATATCA 0.0642
CCTTGTCC 0.171
AAGCATCA 0.0394
ATCGTACG 0.133
CTAACACA 0.276
CCTGTTAC 0.254
ACGCCTAA 0.0349
AGTTACAA 0.295
CGTGAACC -0.0185
GTGACCTA 0.0131
TAGCTCGA -0.0721
CGAATAGA 0.0132
AGGCCGTA -0.041
AATGTATA 0.271
ATAGCCAT 0.0738
AATGTCGA 0.212
ACCCCTCA -0.091
CACCTACC -0.0826
AAAAGCAT 0.1
ACTTCTCA 0.00621
GCGACAAC 0.224
ACCGCACA -0.00685
TATGTTGA 0.288
CAATTGTA 0.193
GATTACCA 0.0721
GATGTAAC 0.306
AAATACAG 0.132
CCTCCACA -0.164
GTGTGAAC 0.0865
GAATAGCC -0.146
AGATCCCT -0.128
CATATACA 0.298
AGGTTCAC -0.0392
TCATTTAA 0.167
CTTGTAGC 0.271
AAGTGGCT -0.132
TGAGGGCA -0.108
ATCATGAC 0.233
TCAGTGAA -0.0554
GGATTAGA -0.0283
GTCATGGA -0.0262
TAAACGCA 0.034
CGTTTGCC -0.0961
ATTACTAC 0.293
CTCTAGGC -0.16
GCAACTAC 0.0804
GATAGATA 0.08
AAATGTAC 0.279
CAGGCCTC -0.158
CAATGCTG -0.0134
TAAATATA 0.187
AAGTATCG 0.134
CCCACCTA -0.1
ACACATGA 0.265
CCATATCA 0.0253
AGAGATGA -0.00602
GATTTTAC 0.156
CTACAACC 0.281
GATGTGCA 0.102
GAGTAATA 0.167
GGATGCTA -0.0509
CGTGTAGA 0.29
AGCATGAG 0.104
TGGTCAAA 0.0685
TGCAAAAA 0.0586
CTACTCAA 0.116
CTTTACAC 0.289
GCTACATA 0.248
CGTCATAA 0.081
AGGTCATG 0.0878
CGATGCTC -0.13
CAGATGTA 0.247
AGATCGCC -0.108
GAATGTAA 0.223
AAACATCT 0.215
CATTACAG 0.226
ACATACGT 0.206
CGCGTATA -0.0122
GTCAATCA 0.0914
CTTAACAA 0.228
AGACGCGC -0.0474
CGGTGTTC 0.157
CTCTGTAA 0.12
GGCCAGTA -0.128
CAGTTAAG 0.0884
ACGTATTG 0.151
ATCATGAA 0.0136
ATGTAGAA 0.281
ACACATAG 0.174
ACTAGAGC -0.0268
AGCTGGTG -0.0997
AGTACAAT 0.292
CACAGTAA 0.122
CCAACATC 0.113
CGTACACC 0.205
AGCCTACT -0.116
CTCGGACA 0.086
GACGTGAA -0.0186
ACGCGCTC -0.0722
GCAACAAC 0.205
AGCAACGA 0.0654
AACACAAG 0.228
CGTAATGA 0.094
ACCAAGTA 0.0922
AGGCTTTC -0.088
TGAGCAAA 0.0543
CCATGAAA 0.00449
AAATGCAA 0.0939
AATGTTCA 0.244
CTCACGAA 0.0184
AAAACACG 0.303
CCTGTAAG 0.127
ATTGTATA 0.259
CCAACACA 0.17
ACATCAAG 0.227
AACACCTA 0.183
ACTTTACC 0.122
CATACAAC 0.27
ACATCACG 0.217
GCGTTACA 0.198
ACATGGTC 0.285
GCATTGGC -0.14
ACGACAAA 0.194
AATGTCGG 0.119
GTTGTGCA 0.0605
AGTTGTAT 0.231
CTACACAA 0.288
AAGTTCGC -0.11
ACCCGCAG -0.142
AGTATACA 0.309
AATAGAGA 0.041
CCATGGTA 0.133
CTACATAA 0.22
ACGCTGTG 0.0319
GCCCGTAC -0.0447
GCTACACA 0.185
AGACATCA 0.197
CATACCGC -0.0667
CAACTCTA -0.0633
GTGAAGGA -0.0495
AAGGTGGA -0.0864
AACGCAGA -0.0244
AGTGCGGG -0.187
AGTTTTCC -0.0223
GTTTAATA 0.23
AATTAACC 0.0386
CATGACGC 0.032
CGGTCTGA -0.0584
AACAGGGG 0.0757
GGGCTGAC -0.108
CACATCAA 0.0655
CTCGCGTA -0.0439
AACACGGC 0.166
AGGTGTTG 0.125
